Bioassay records: PubChem, several laboratories
L929 necroptosis: inhibitors of zVAD-triggered necroptosis, primary screen, L929 cells | L929 zVAD necroptosis rescue, ATP luminescence, 24 h; with zVAD 60 µM | viability rescue, % at 10 µM | 220,000 compounds, 0.38% hits | AID 1377, 2008;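 active = activation, scaled between plate controls, above about 75%, limit read from the data; inactive = activation under that limit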;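 note: 0% = zVAD with DMSO and 100% = DMSO alone without zVAD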
PERK inh: block of dimerizer-induced PERK translation repression, primary screen, PERK inhibitor project, CHO PERK-DD cells, SEAP luminescence, HTS; Eukaryotic translation initiation factor 2-alpha kinase 3 (Homo sapiens), Q9NZJ5; CHO PERK-DD fusion, SEAP luminescence translation reporter; inhibition, % at 5.6 µM; 220,000 compounds, 0.17% hits;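 active = inhibition above the mean inhibition of all tested compounds plus 3 SD, set separately per screening campaign, cut at about 2.9% in these data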;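 note: PERK kinase domain activated by AP20187 dimerizer at 100 nM; 0% = DMSO with dimerizer and 100% = rapamycin at 8.4 µM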
Target sequence (Q9NZJ5 whole entry, looked up, the tested form may be a part): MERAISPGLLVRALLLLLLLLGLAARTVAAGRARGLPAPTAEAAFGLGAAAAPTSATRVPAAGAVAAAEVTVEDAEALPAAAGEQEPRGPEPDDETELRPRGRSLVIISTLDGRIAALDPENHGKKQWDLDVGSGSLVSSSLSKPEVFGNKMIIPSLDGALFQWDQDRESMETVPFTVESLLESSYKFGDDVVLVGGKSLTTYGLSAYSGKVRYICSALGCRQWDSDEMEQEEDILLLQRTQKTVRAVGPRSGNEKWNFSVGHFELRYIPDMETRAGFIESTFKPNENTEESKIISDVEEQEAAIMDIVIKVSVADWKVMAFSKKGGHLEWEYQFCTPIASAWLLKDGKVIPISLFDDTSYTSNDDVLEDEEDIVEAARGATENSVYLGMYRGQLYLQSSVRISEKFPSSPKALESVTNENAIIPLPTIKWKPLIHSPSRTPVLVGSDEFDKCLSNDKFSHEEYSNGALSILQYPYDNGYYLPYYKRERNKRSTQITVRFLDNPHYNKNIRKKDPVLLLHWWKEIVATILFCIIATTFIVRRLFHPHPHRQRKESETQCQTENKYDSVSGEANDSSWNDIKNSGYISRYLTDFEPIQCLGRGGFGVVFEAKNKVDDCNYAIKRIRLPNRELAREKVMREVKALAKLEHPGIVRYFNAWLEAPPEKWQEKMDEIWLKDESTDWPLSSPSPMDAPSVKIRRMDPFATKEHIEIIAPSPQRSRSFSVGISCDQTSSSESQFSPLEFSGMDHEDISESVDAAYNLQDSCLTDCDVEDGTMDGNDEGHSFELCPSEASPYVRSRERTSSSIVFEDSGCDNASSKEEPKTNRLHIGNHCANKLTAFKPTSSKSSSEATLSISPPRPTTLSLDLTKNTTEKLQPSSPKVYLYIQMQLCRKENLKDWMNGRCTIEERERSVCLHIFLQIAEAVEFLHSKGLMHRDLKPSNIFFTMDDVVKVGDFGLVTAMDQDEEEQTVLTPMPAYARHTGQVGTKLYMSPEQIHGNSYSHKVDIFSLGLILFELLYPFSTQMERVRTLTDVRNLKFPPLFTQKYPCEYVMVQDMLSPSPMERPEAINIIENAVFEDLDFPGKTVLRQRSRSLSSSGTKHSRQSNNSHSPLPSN
PKD1 inh: inhibitors of human PKD1 kinase, biochemical, fluorescence polarization; 200,000 compounds, 0.056% hits; PKD1 kinase fluorescence polarization assay; Serine/threonine-protein kinase D1 (Homo sapiens), Q15139; inhibition, % (test concentration not listed); in the data active = inhibition above about 50%
WT yeast gro inh: growth inhibition of WT strain, primary screen, mitochondrial fusion inhibitor project, WT and mutant strains, chemical genetic | mitochondrial fusion phenotypic screen | inhibition, % at 10 µM | 190,000 compounds, 2.1% hits | AID 1362, 2008; in the data active = inhibition above about 58%; tested in S. cerevisiae
TNF necrop inh: inhibitors of TNF-alpha triggered necroptosis, primary screen, cell-based, Jurkat FADD-/-, single concentration; Jurkat FADD-/- TNF necroptosis rescue, ATP luminescence, 24 h; 0 = TNF only, 100 = no-TNF cells; activation (protection from cell death), % at 10 µM; 220,000 compounds, 0.068% hits; AID 463075, 2010;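 active = activation, meaning protection from cell death, of at least 50% relative to plate controls; inactive = activation below 50%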;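 note: necroptosis triggered by 40 ng/mL TNF-alpha added together with compound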
DTT redox prof: compounds producing H2O2 with reducing agent – biochemical, NIH compound library profiling, artefact control for MLSCN library redox annotation, primary screen | DTT-dependent redox cycling H2O2, phenol red/HRP absorbance; 100% = 100 µM peroxide control, 0% = buffer | AID 878, 2007 | 200,000 compounds, 0.03% hits | activation, % at 10 µM;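 active = activation of at least 50% relative to the plate's high and low controls in the primary single-dose screen; inactive = activation below 50%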;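 note: compound incubated with DTT at 0.8 mM final as the reducing agent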
Numbers without * were called inactive; nt = no result shown. Hits are enriched below; roughly 2.4% of the tested compounds scored in any of these assays.

SMILES	L929 necroptosis	PERK inh	PKD1 inh	WT yeast gro inh	TNF necrop inh	DTT redox prof
CCO[C@@H]1OC(C(=O)N2CCN(Cc3ccccc3)CC2)=C[C@H](c2coc3ccccc3c2=O)[C@H]1CCCO	1	2	7	9	8	-1
N#CC1=C(N)NC(SCc2ccc(Cl)cc2)=C(C#N)C12CCCCC2	2	-1	-2	11	5	1
CCc1cc(-c2n[nH]c(C)c2Oc2ccc(C(C)C)cc2)c(O)cc1O	1	1	-1	86*	2	0
CCOc1ccccc1Nc1nc2ccccc2n1C(C)C	0	2	-5	15	1	0
CCOc1cc(CNC(C)(C)CO)cc(Br)c1OCc1ccc(Cl)cc1Cl	31	-1	-10	88*	-25	0
COCCN(C(=S)Nc1cccc(OC)c1)C(C)c1cccs1 (stereo not drawn)	-1	0	3	44	1	0
N#C/C(N)=C(/C#N)N=Cc1cccc(Cl)c1	0	1	nt	nt	-1	nt
O=C(CCn1nnc2ccccc21)Nc1nnc(COc2ccccc2F)s1	-1	-1	0	nt	-2	1
Cc1coc2c1C(=O)C(=O)c1c-2ccc2c(C)cccc12	7	nt	nt	nt	-20	nt
COCCN(C(=S)Nc1c(C)cc(C)cc1C)C(C)c1cccs1 (stereo not drawn)	-1	1	1	65*	1	0
Cc1ccc(C(=O)/C=C/c2ccc3c(c2)OCO3)o1	0	0	-2	5	-9	-1
COc1ccc(NC(=O)Nc2cccc(OC)c2)cc1	3	2	-5	-2	1	0
Cc1cc(N2CCN(C(c3ccccc3)c3ccc(Cl)cc3)CC2)n2ncnc2n1 (stereo not drawn)	nt	-1	-7	74*	-3	1
O=C(Nc1ccc(C2=NCCN2)cc1)c1ccc(Cl)c(C(=O)Nc2ccc(C3=NCCN3)cc2)c1	1	0	nt	nt	0	nt
O=C(CSc1nnc(SCc2ccc(Cl)cc2)s1)N/N=C/c1c(Cl)cccc1Cl	1	-1	0	13	1	0
CCN1CCN(Cc2ccc(NC(=O)Nc3ccccc3)cc2)CC1	9	1	-17	17	3	-1
FC(F)(F)c1ccc(N2CCN(c3cc(-c4ccccc4)nc4ncnn34)CC2)nc1	1	0	-7	64*	-8	0
COc1cccc2[nH]c3c(N4CCc5ccccc5C4)ncnc3c12	2	-2	nt	nt	-8	nt
CNC(=S)N(CCc1c(C)[nH]c2ccc(Cl)cc12)Cc1cccs1	2	0	-4	78	-3	-1
CC(C)CCNC(=O)c1ccc2c(c1)ncn2C1CCCC1	20	1	-1	-2	2	0
FC(F)(F)c1ccc(Cl)c(N/N=C/c2ccc(N3CCOCC3)s2)c1	1	0	-5	58*	1	0
O=c1c2ccccc2n(Cc2cccc(F)c2)c(=O)n1C1CCCC1	0	0	-7	76*	4	-1
O=C(Nc1ccc(Oc2ccc(C(=O)O)c(C(=O)O)c2)cc1)c1cccs1	5	1	-2	-14	0	0
OC(COCC(F)(F)C(F)(F)C(F)(F)C(F)F)Cn1c2ccc(Cl)cc2c2cc(Cl)ccc21 (stereo not drawn)	51	0	-4	86*	5	1
Cn1cccc1C(=O)NC(=O)COC(=O)c1cc(S(=O)(=O)N2CCCCC2)ccc1Cl	0	0	91*	-24	1	0
SMILES	L929 necroptosis	PERK inh	PKD1 inh	WT yeast gro inh	TNF necrop inh	DTT redox prof
O=C(CCc1nc(-c2ccccc2)no1)NCCc1ccccc1	0	2	-7	62*	-1	2
Cc1ccc(-n2c(-c3ccccc3)cc(/C=N/NC(=O)CC#N)c2-c2ccccc2)cc1	0	1	-9	73*	-2	0
CCOc1ccc2nc(NC(=O)c3ccoc3C)sc2c1	0	-1	-6	79*	-21	1
CC(C)Cn1c(/C=N/Nc2nc3ccccc3[nH]2)nc2ccccc21	40	0	-1	60*	-7	0
CCN(CC)S(=O)(=O)c1ccc(N2CCOCC2)c(NC(=O)Cc2cccc3ccccc23)c1	0	0	-14	6	3	1
O=C(NCCc1cccc(F)c1)/C(=C/c1cccnc1)NC(=O)c1ccccc1	nt	0	-16	0	1	-1
COc1ccc(CNC(=S)NC(C)CCc2ccccc2)cc1 (stereo not drawn)	0	-1	-1	71*	0	-1
CCC(C)c1ccc(NC(=S)Nc2ccc(OC)cc2)cc1 (stereo not drawn)	1	0	-3	72*	-8	0
COc1ccc(CCNC(=O)CNC(=O)Cn2ccc3ccccc3c2=O)cc1OC	0	1	nt	nt	2	nt
O=C(NC1CCCCC1)C1CC(=O)N(c2cccc([N+](=O)[O-])c2)C1 (stereo not drawn)	2	0	-2	-14	1	0
O=c1[nH]nc(-c2ccccc2)c2ccccc12	1	1	nt	nt	0	nt
O=C(c1ccc(Cl)cc1)N1CCC(O)(CSc2ccccc2)CC1	0	0	-12	16	-1	2
O=C(Nc1cccnc1)Nc1cc(Cl)cc(Cl)c1	0	2	6	77*	0	0
COc1ccccc1CN(C)CC(=O)Nc1ccc(Cl)cc1F	1	0	-4	24	-1	-2
CCOC(=O)c1c(C)oc2c1c(C(c1cccnc1)N1CCOCC1)c(O)c1ccccc12 (stereo not drawn)	2	0	-12	62*	-2	0
CCn1c2ccccc2c2cc(CN3CCN(Cc4cc(OC)ccc4O)CC3)ccc21	4	-1	-2	60*	2	0
CCOc1ccc(OCc2ccc(C(=O)N/N=C(\C)c3ccccn3)cc2)cc1	17	0	2	5	-13	-2
COC(=O)c1ccccc1NC(=O)Nc1ccc(Br)cn1	-1	1	-1	-29	1	0
CC1CCN(c2nc(-c3cccnc3)nc3scc(-c4ccccc4)c23)CC1	0	-1	-9	60*	0	0
COCCN(C(=S)Nc1ccc(C)cc1C)C(C)c1ccco1 (stereo not drawn)	-1	1	0	33	0	-1
O=C(COC(=O)Cc1ccc(Br)cc1)NC12CC3CC(CC(C3)C1)C2	0	1	-3	84*	0	0
CC(=O)O[C@@H]1[C@H]2[C@@H](C[C@@H](C)[C@@H]3CCC(=O)[C@@]13C)OC(=O)[C@@H]2C	1	nt	nt	nt	1	nt
COc1ccc(Cc2nnc(NC(=O)C(C)(C)C)s2)cc1	8	0	-4	-5	1	0
